Results filed as inconclusive are left out. Calls of active or inactive are those of the source.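 The calls were made as follows, unless noted: active = normalized viability below 100% at a tested concentration; inactive = the rest.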
What was measured:
[1] = growth inhibition of DIPG glioma cells, dose response, cell-based, SU-DIPG-XVII, MIPE5.0, CellTiter-Glo, qHTS (AID 1347060; cut-off not given, nearly all actives have AC50 up to about 26 µM;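 also: cells exposed to compound for 48 hours before viability readout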); conditions: SU-DIPG-XVII viability, CellTiter-Glo ATP luminescence
[2] = growth inhibition of DIPG glioma cells, dose response, cell-based, SU-DIPG-XIII, MIPE5.0, CellTiter-Glo, qHTS (AID 1347064; cut-off not given, nearly all actives have AC50 up to about 23 µM;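 also: cells exposed to compound for 48 hours before the viability read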); conditions: SU-DIPG-XIII viability, CellTiter-Glo ATP luminescence
[3] = viability loss in pontine glioma line – cell-based, SU-DIPG-XXV, MIPE5.0, CellTiter-Glo, qHTS, dose response (AID 1347065; cut-off not given, nearly all actives have AC50 up to about 26 µM;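 also: cells exposed to compound for 48 hours before ATP readout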); conditions: CellTiter-Glo ATP luminescence
[4] = SU-DIPG-VI glioma cell viability, MIPE4.0 library, CellTiter-Glo luminescence, qHTS (AID 1347066; cut-off not given, nearly all actives have AC50 up to about 30 µM;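 also: cells exposed to compound for 48 hours before readout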); conditions: CellTiter-Glo ATP luminescence
[5] = JHH-DIPG-1 glioma cell viability, MIPE5.0 library, CellTiter-Glo luminescence, qHTS (AID 1347067; cut-off not given, nearly all actives have AC50 up to about 26 µM;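 also: cells exposed to compound for 48 hours before readout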); conditions: JHH-DIPG-1 glioma viability, CellTiter-Glo ATP luminescence
[6] = SU-DIPG-XXV glioma cell viability, MIPE5.0 library, qHTS (AID 1347068; cut-off not given, nearly all actives have IC50 up to about 30 µM)
[7] = sensitizers of A549 cells to miR-34 induction, primary screen, imaging, A549 dox-inducible miR-34, nuclei and caspase counts (AID 1347080;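 active = compounds whose cell count with miR-34 switched on is under 0.7 times the count with it off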); conditions: A549 miR-34 inducible, Hoechst nuclei count, 48 h
[8] = survival rescue of mitochondrial mutant cells in low glucose, primary screen, MELAS cybrids, Rieske KO mouse fibroblasts, CellTiter-Glo (AID 1508586;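 active = mean z-score across replicates of 1.96 or higher in either the MELAS or the Rieske mutant cell line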;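 also: z relative to plate mean and SD of compound and empty wells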)
[9] = ovarian cancer cell viability with rucaparib, profiling panel, oncology-focused library, rucaparib conditional (AID 1508598); conditions: patient-derived ovarian cancer cells, CellTiter-Glo viability, 144 h, stronger effect = lower value

## COCCOc1nc(-c2ccc(Cl)c(Cl)c2)n(-c2ccc(NC(=O)CCl)cc2)n1
[1]
  AC50: 1320 nM (active)
[2]
  AC50: 2630 nM (active)
[3]
  AC50: 2950 nM (active)
[4]
  outcome: inactive
[5]
  AC50: 2630 nM (active)
[6]
  outcome: inactive
[7]; stronger effect = lower value, cell number ratio, induced over uninduced
  fold change: 1.14 (inactive)
[7]; measured here: relative caspase fold change +Dox/-Dox
  fold change: 0.519
[7]; measured here: total cells with miR-34 induction, stronger effect = lower value
  cell count: 3760
[7]; measured here: total cells without miR-34 induction
  cell count: 3290
[8]; MELAS cybrid survival, CellTiter-Glo 48 h, stronger effect = higher value
  z-score: -0.782 (inactive)
[8]; Rieske KO mouse fibroblast survival, CellTiter-Glo 72 h
  z-score: -7.88
[9]; at 0.000305 µM, OCI-C5x cells, with rucaparib 10 µM, 100% = cells with rucaparib alone
  viability: 125% (inactive)
[9]; at 0.000305 µM, OCI-C5x cells, without rucaparib
  viability: 115% (inactive)
[9]; at 0.000305 µM, OCI-P5x cells, with rucaparib 20 µM, 100% = cells with rucaparib alone
  viability: 104% (inactive)
[9]; at 0.000305 µM, OCI-P5x cells, without rucaparib
  viability: 105% (inactive)
[9]; at 0.00122 µM, OCI-C5x cells, with rucaparib 10 µM, 100% = cells with rucaparib alone
  viability: 131% (inactive)
[9]; at 0.00122 µM, OCI-C5x cells, without rucaparib
  viability: 104% (inactive)
[9]; at 0.00122 µM, OCI-P5x cells, with rucaparib 20 µM, 100% = cells with rucaparib alone
  viability: 93.4% (active)
[9]; at 0.00122 µM, OCI-P5x cells, without rucaparib
  viability: 103% (inactive)
[9]; at 0.00488 µM, OCI-C5x cells, with rucaparib 10 µM, 100% = cells with rucaparib alone
  viability: 131% (inactive)
[9]; at 0.00488 µM, OCI-C5x cells, without rucaparib
  viability: 113% (inactive)
[9]; at 0.00488 µM, OCI-P5x cells, with rucaparib 20 µM, 100% = cells with rucaparib alone
  viability: 105% (inactive)
[9]; at 0.00488 µM, OCI-P5x cells, without rucaparib
  viability: 99.8% (active)
[9]; at 0.0195 µM, OCI-C5x cells, with rucaparib 10 µM, 100% = cells with rucaparib alone
  viability: 114% (inactive)
[9]; at 0.0195 µM, OCI-C5x cells, without rucaparib
  viability: 106% (inactive)
[9]; at 0.0195 µM, OCI-P5x cells, with rucaparib 20 µM, 100% = cells with rucaparib alone
  viability: 103% (inactive)
[9]; at 0.0195 µM, OCI-P5x cells, without rucaparib
  viability: 100% (inactive)
[9]; at 0.0781 µM, OCI-C5x cells, with rucaparib 10 µM, 100% = cells with rucaparib alone
  viability: 125% (inactive)
[9]; at 0.0781 µM, OCI-C5x cells, without rucaparib
  viability: 111% (inactive)

— PubChem BioAssay
